High-throughput results (PubChem BioAssay)
This is a sample that favours compounds with a hit; in the whole collection about 9.2% have one here.
SMN2 splice enh: enhancers of SMN2 splice variant expression | HEK293 SMN2-luciferase splicing reporter, luminescence, 30-36 h | Potency, µM (top dose mostly 46.1 µM), hits mostly activators | actives 2.8% (n = 210,000); further: nearly all actives have a fitted effect of over 55% in size
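qHTS luciferase splicing reporter: luminescence rises when SMN2 exon 7 is included in transfected HEK293 cells. Compound exposure lasted 30-36 h at 37C, with 4.5 mM final sodium butyrate as control, followed by a ONE-Glo read.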
FLuc modulator: firefly luciferase modulation, counter-screen for miR-21 project. P08659. purified FLuc, Km substrates, luminescence inhibition. Potency, µM (titrated, usually from 57.5 µM), usual class: inhibitors. actives 6.9% (n = 360,000). AID 588342; further: nearly all actives have a fitted effect of over 55% in size
Target sequence (P08659 whole entry, looked up): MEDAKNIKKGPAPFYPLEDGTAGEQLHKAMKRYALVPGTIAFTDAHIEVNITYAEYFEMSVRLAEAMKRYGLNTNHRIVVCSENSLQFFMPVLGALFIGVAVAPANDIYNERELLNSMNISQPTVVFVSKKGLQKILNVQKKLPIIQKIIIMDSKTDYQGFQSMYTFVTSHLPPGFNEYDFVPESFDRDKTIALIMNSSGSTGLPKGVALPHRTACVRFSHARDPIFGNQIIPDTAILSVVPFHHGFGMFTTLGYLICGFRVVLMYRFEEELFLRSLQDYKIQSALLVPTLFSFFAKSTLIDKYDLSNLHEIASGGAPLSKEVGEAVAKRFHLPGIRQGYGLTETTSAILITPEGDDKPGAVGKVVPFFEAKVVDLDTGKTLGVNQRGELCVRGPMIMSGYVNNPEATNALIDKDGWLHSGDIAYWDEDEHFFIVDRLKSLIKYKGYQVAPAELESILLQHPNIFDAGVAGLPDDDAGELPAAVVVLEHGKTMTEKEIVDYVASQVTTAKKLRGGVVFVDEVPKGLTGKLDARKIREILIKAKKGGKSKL
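Purified P. pyralis luciferase (10nM final) with 10uM D-luciferin and 10uM ATP (Km levels) in 50mM Tris acetate pH 7.5, 10mM Mg acetate, 0.01% Tween-20, 0.05% BSA; qHTS 6-point titration, ~60 µM downward; luminescence read.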
ELG1 repair inh: ELG1-dependent DNA repair inhibition; HEK293T ELG1-luciferase reporter, luminescence, 16 h; DNA damage induced by 5-fluorouridine; Potency, µM (series often up to 46.1 µM), most hits filed as inhibitors; AID 504467; actives 2.3% (n = 330,000); further: nearly all actives have a fitted effect of over 55% in size
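Overnight (16 hr) co-exposure of 2,000 cells/well to 5-fluorouridine and compound at 37 °C preceded detection. Luciferase was quantified via ONE-Glo luminescence; loss of signal denotes inhibition.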
NPC1 prom act: activators of NPC1 promoter; Huh7 NPC1 promoter luciferase reporter, 24 h; Potency, µM (series often up to 9.22 µM), usual class: activators; actives 2.4% (n = 320,000); AID 485313; further: nearly all actives have a fitted effect of over 60% in size
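Luciferase expression driven by the NPC1 promoter was measured in stably transfected Huh7 cells after a 24 h compound incubation, using a luciferase reagent and a luminescence read.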
ELG1 genotox: inducers of genotoxicity in HEK293T ELG1-luciferase cells; HEK293T ELG1-luciferase reporter, luminescence, 16 h; Potency, µM (series often up to 46 µM), most hits filed as activators; actives 1.3% (n = 330,000); AID 504466; further: nearly all actives have a fitted effect of over 60% in size
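Genotoxicity was scored as increased ELG1-luciferase reporter signal, measured by ONE-Glo luminescence (30 min, room temperature). Compound or vehicle exposure of the HEK293T reporter cells lasted 16 hr at 37°C.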
Rab9 promoter act: activators of Rab9 promoter; Huh7 Rab9 promoter-luciferase reporter, luminescence, 24 h; actives 2.8% (n = 320,000); Potency, µM (highest dose often 9.22 µM), actives largely listed as activators; AID 485297; further: nearly all actives have a fitted effect of over 60% in size
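Huh7 cells stably carrying a Rab9 promoter-luciferase reporter, 1500 cells per well in OP-MEM I with 10% FBS, treated with compound 24 hours at 37C. Luciferase activity read by luminescence after 10 minutes with Amplite reagent.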
Numbers stand for hits; [ ] = remark or other dose. The call rests on the fitted dose curve; in most records, active means well fitted curve in the direction sought with a large enough effect; inconclusive means small, poorly fitted or top-dose-only effect, or another doubt; inactive means no such curve, though single readings can be large; an effect the other way counts as inactive or inconclusive.

How did c1ccc(-c2cc3ccccc3[nH]2)cc1 do in these assays?
FLuc modulator: 19µM; ELG1 repair inh: inconclusive; NPC1 prom act: inconclusive; ELG1 genotox: inconclusive; Rab9 promoter act: inconclusive

Results for COc1ccc(C2=Nn3c(nc4sc(C(=O)Nc5cccc(C)c5)c(C)c4c3=O)SC2)cc1 ?
FLuc modulator: inactive

What do the screens show for `Cc1ccc(NC(=O)c2sc3nc(C)cc(C)c3c2N)cc1`?
FLuc modulator: 1.2µM; ELG1 repair inh: inconclusive; NPC1 prom act: 0.562µM; ELG1 genotox: inconclusive; Rab9 promoter act: 0.562µM

Results for CCOC(=O)c1c(NC(=O)CN2CCCc3ccccc32)sc(C)c1C ?
SMN2 splice enh: inactive; FLuc modulator: inconclusive; ELG1 repair inh: inconclusive; NPC1 prom act: inactive; ELG1 genotox: inconclusive; Rab9 promoter act: inactive

Results for O=C(O)C1CCCCC1C(=O)Nc1ccc(-c2ccccc2)cc1 (stereo not drawn) ?
SMN2 splice enh: inactive; FLuc modulator: 17µM; ELG1 repair inh: inconclusive; NPC1 prom act: inactive; ELG1 genotox: inconclusive; Rab9 promoter act: inconclusive

How did CC(/C=N/NC(=O)c1cccnc1)=C\c1ccco1 do in these assays?
SMN2 splice enh: inconclusive; FLuc modulator: inactive[2.3 µM]; ELG1 repair inh: inconclusive; NPC1 prom act: inactive; ELG1 genotox: inactive; Rab9 promoter act: inconclusive

Results for O=C1CCC/C(=N/NC(=O)c2sc3ccccc3c2Cl)C1 ?
FLuc modulator: 15µM; ELG1 repair inh: inconclusive; NPC1 prom act: inconclusive; ELG1 genotox: inactive; Rab9 promoter act: inconclusive

What do the screens show for `CCOC(=O)c1ccc(NC(=O)c2ccc(NS(C)(=O)=O)cc2)cc1`?
SMN2 splice enh: inactive; FLuc modulator: inconclusive; ELG1 repair inh: inactive; NPC1 prom act: inactive; ELG1 genotox: inactive; Rab9 promoter act: inactive

How did COc1ccc(C)cc1NC(=O)c1ccc2c(Cl)c3c(nc2c1)CCC3 do in these assays?
SMN2 splice enh: inactive; FLuc modulator: 1.69µM

What do the screens show for `COc1ccccc1N(Cc1ccccc1)S(=O)(=O)c1cccc(C(=O)O)c1`?
SMN2 splice enh: 5µM; FLuc modulator: inactive; ELG1 repair inh: inactive; NPC1 prom act: inactive; ELG1 genotox: inactive; Rab9 promoter act: inactive

What do the screens show for `CCC(C(=O)OCC(=O)Nc1ccc(F)cc1)c1ccccc1` (stereo not drawn)?
FLuc modulator: inactive; ELG1 repair inh: inactive; NPC1 prom act: inactive; ELG1 genotox: inactive; Rab9 promoter act: inactive

What do the screens show for `COc1ccc(/C=C/C(=O)OCC(=O)NC(C)CCc2ccccc2)cc1OC` (stereo not drawn)?
ELG1 repair inh: inactive; ELG1 genotox: inactive

What do the screens show for `CCOC(=O)c1ccccc1NC(=O)N(Cc1ccco1)C1CCN(C(C)=O)CC1`?
FLuc modulator: inactive

What do the screens show for `N#Cc1ccsc1NC(=O)c1cccc(-n2cnnn2)c1`?
FLuc modulator: inconclusive; ELG1 repair inh: inactive; NPC1 prom act: inactive; ELG1 genotox: inactive; Rab9 promoter act: inactive

How did O=C(NNC(=S)Nc1ccc(Cl)cc1)c1ccccc1OC(F)F do in these assays?
SMN2 splice enh: inactive; FLuc modulator: inactive; ELG1 repair inh: 23.1µM; NPC1 prom act: inactive; ELG1 genotox: inactive; Rab9 promoter act: inactive

Results for COCCn1c(SCC(=O)Nc2c(C)n(C)n(-c3ccccc3)c2=O)nc2ccccc2c1=O ?
FLuc modulator: inactive; ELG1 repair inh: inactive; NPC1 prom act: inactive; ELG1 genotox: inactive; Rab9 promoter act: inactive

How did Cc1cccc(C(=O)N2CCCC(c3nc(-c4ccc(C)o4)no3)C2)c1 (stereo not drawn) do in these assays?
FLuc modulator: inconclusive; ELG1 repair inh: inconclusive; NPC1 prom act: inconclusive; ELG1 genotox: inactive; Rab9 promoter act: 4µM

Results for COc1cccc(C(=O)/C=C/Nc2cc(C)ccc2O)c1 ?
FLuc modulator: 2.7µM; ELG1 repair inh: inconclusive; NPC1 prom act: inactive; ELG1 genotox: inconclusive; Rab9 promoter act: inactive

What do the screens show for `CCc1ccc(OCC(=O)N/N=C\c2ccco2)c([N+](=O)[O-])c1`?
SMN2 splice enh: inactive; FLuc modulator: 10.7µM; ELG1 repair inh: inconclusive; NPC1 prom act: inactive; ELG1 genotox: inactive; Rab9 promoter act: inactive

Results for CC(C)n1cnc2cc(NCc3ccccc3O)ccc21 ?
FLuc modulator: 21.3µM; ELG1 repair inh: inconclusive; NPC1 prom act: inactive; ELG1 genotox: inactive; Rab9 promoter act: inconclusive

Results for O=C1c2ccccc2C(=O)N1CC(O)COc1ccccc1Cl (stereo not drawn) ?
FLuc modulator: 11µM; ELG1 repair inh: inconclusive; NPC1 prom act: inactive; ELG1 genotox: inactive; Rab9 promoter act: inconclusive

What do the screens show for `Cn1ccsc1=NC(=O)c1ccc(S(=O)(=O)C(F)F)cc1`?
FLuc modulator: inconclusive; ELG1 repair inh: inconclusive; NPC1 prom act: inconclusive; ELG1 genotox: inconclusive; Rab9 promoter act: 3.55µM

How did O=C(Nc1ccc(N=Nc2ccccc2)cc1)c1ccccc1Cl do in these assays?
SMN2 splice enh: 11.2µM; FLuc modulator: 3.79µM; ELG1 repair inh: inconclusive; NPC1 prom act: 1.78µM; ELG1 genotox: inconclusive; Rab9 promoter act: 2.51µM

How did CCn1c(=O)cc(SCC(=O)N2CCOCC2)c2ccccc21 do in these assays?
SMN2 splice enh: 14µM; FLuc modulator: inactive; ELG1 repair inh: inconclusive; NPC1 prom act: inactive; ELG1 genotox: inconclusive; Rab9 promoter act: inactive

What do the screens show for `CC1CCCC(C)N1CC(O)Cn1c2ccccc2c2ccccc21` (stereo not drawn)?
FLuc modulator: inactive; ELG1 repair inh: inactive; NPC1 prom act: inactive; ELG1 genotox: inactive; Rab9 promoter act: inactive

Results for Cc1ccc(S(=O)(=O)Nc2ccc(O)c3ncccc23)cc1 ?
SMN2 splice enh: inactive; FLuc modulator: inactive; ELG1 repair inh: 3.3µM; NPC1 prom act: inactive; ELG1 genotox: inactive; Rab9 promoter act: inactive

How did COc1ccc(/C=N/Nc2ncnc3c2[nH]c2ccc(C)cc23)c(OC)c1OC do in these assays?
FLuc modulator: inconclusive; ELG1 repair inh: inactive; NPC1 prom act: inactive; ELG1 genotox: inconclusive; Rab9 promoter act: inactive

Results for CCCCOc1ccc(C(=O)N2CCCC2)cc1 ?
SMN2 splice enh: 11µM; FLuc modulator: inconclusive; ELG1 repair inh: inconclusive; NPC1 prom act: inactive; ELG1 genotox: 18µM; Rab9 promoter act: inactive

Results for Cc1cccc(NC(=O)CN(C)C(=O)/C=C/c2ccccc2)c1C ?
FLuc modulator: inactive; ELG1 repair inh: inactive; NPC1 prom act: inactive; ELG1 genotox: inactive; Rab9 promoter act: inactive

What do the screens show for `COCC(=O)N1c2nc(C(C)C)nn2C2(CCCCC2)[C@@H]2CCCC[C@@H]21`?
FLuc modulator: inactive

How did O=C(Nc1ccc(Cn2cccn2)cc1)c1ccc(COc2cccc(Br)c2)cc1 do in these assays?
SMN2 splice enh: 13µM; FLuc modulator: 15µM; ELG1 repair inh: inconclusive; NPC1 prom act: 0.56µM; ELG1 genotox: inconclusive; Rab9 promoter act: 0.5µM

How did COc1ccc(C(=O)N/C(=C\c2cn(S(=O)(=O)N(C)C)c3ccccc23)C(=O)NCCCN2CCOCC2)cc1 do in these assays?
FLuc modulator: inactive; ELG1 repair inh: inactive; NPC1 prom act: inactive; ELG1 genotox: inactive; Rab9 promoter act: inactive

What do the screens show for `CN(C)c1cnn(-c2ccccc2)c(=O)c1Cl`?
SMN2 splice enh: inactive; FLuc modulator: inconclusive; ELG1 repair inh: inconclusive; NPC1 prom act: inactive; ELG1 genotox: inactive; Rab9 promoter act: inactive
